# Results published in PubChem BioAssay.
# Results filed as inconclusive are left out. Activity calls are given as the source filed them. Unless noted, no rule for the calls is given here.
# Key:
# [1] = rapamycin-like changes in RPL19A-GFP expression – cell-based, S. cerevisiae, multiplex flow cytometry, primary screen (AID 1862; in the data active = percent of DMSO control GFP below about 86%;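 also: lower values mimic rapamycin by blocking the RPL19A rise seen in DMSO cells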); conditions: S. cerevisiae RPL19A-GFP strain, flow cytometry fluorescence, 3 h; at 10 µM; stronger effect = lower value
# [2] = TOR pathway GLN3 branch reporter MEP2-GFP changes – S. cerevisiae, multiplex flow cytometry, primary screen (AID 1867;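 active = GFP response, as percent of the DMSO control, above the screen-wide mean plus 3 SD, about 139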;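 also: median GFP channel fluorescence of barcode-gated MEP2-GFP cells measured by flow cytometry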); conditions: S. cerevisiae MEP2-GFP strain, 3 h, at 10 µM, stronger effect = higher value
# [3] = TOR pathway RTG branch CIT2 reporter changes – S. cerevisiae, GFP fusion, multiplex flow cytometry, primary screen (AID 1870;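 active = percent response above a set limit, the screen-wide mean plus 3 SD, cut at about 130% in these data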;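 also: barcoded CIT2-GFP strain pooled with four other GFP strains with rapamycin as positive control; median GFP fluorescence per well over plate mean of DMSO wells so 100% = DMSO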); conditions: S. cerevisiae CIT2-GFP expression, 3 h, at 10 µM, stronger effect = higher value
# [4] = TOR pathway LAP4-GFP level changes – S. cerevisiae, multiplex flow cytometry, primary screen (AID 1873;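 active = GFP signal, as percent of the solvent control, above the screen mean plus 3 SD, about 149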); conditions: S. cerevisiae LAP4-GFP expression, 3 h, at 10 µM, stronger effect = higher value
# [5] = yeast AGP1-GFP level changes, GLN3 branch – cell-based, multiplex flow cytometry, S. cerevisiae, primary screen (AID 1887;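 active = GFP signal above the screen-wide mean plus 3 SD, that is over about 124.5% of the solvent control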;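 also: AGP1-GFP fusion strain of S. cerevisiae within a five-strain barcoded multiplex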); conditions: 3 h, at 10 µM, stronger effect = higher value
# [6] = reduced mouse 2C T cell binding to pMHC/ICAM-1 vesicles – MLPCN validation set, flow cytometry, LFA-1/ICAM-1 modulator project, pilot screen (AID 2523;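 active = response below a set limit, under 55% cells CD8-positive and vesicle-bound, and CD8 cells' 90th-percentile brightness under 279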;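 as to vesicle binding response: mean PE anti-B7-1 fluorescence of CD8+ cells relative to row control; 100% = QL9-loaded vesicles with DMSO vehicle in the same plate row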); conditions: 2C mouse CD8+ T cells, at 7 µM, stronger effect = lower value; double positive events: measured here: CD8+/vesicle+ event percentage
# [7] = target: Integrin beta-1 (Homo sapiens) + Integrin alpha-4 (Homo sapiens) (UniProt P13612+P05556); test: alpha4beta1 integrin LIBS antibody binding reduction – U937 cells, HUTS-21 mAb, flow cytometry, validation set, VLA-4 allosteric modulator project, pilot screen (AID 2674;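 active = inhibition above 50%, about 3 SD of the validation set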;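 also: antibody binding induced by the VLA-4 ligand LDV present at three times its Kd; 0% = LDV ligand with antibody and no compound and 100% = antibody without LDV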); conditions: HUTS-21 LIBS mAb binding, at 6.7 µM, stronger effect = higher value
# [8] = calorie-restriction mimetic ROS inhibitors, yeast – validation compound set, pilot screen (AID 2706;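 active = superoxide response below 65% of plate, a cut near 3 SD across the whole screen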;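 also: yeast exposed to compound for one week at 30 degrees C before staining; 100% = mean of all compound wells on the same plate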); conditions: S. cerevisiae aging, superoxide DHE fluorescence; at 10 µM; stronger effect = lower value
# [9] = target: Beta-adrenergic receptor kinase 1 (Homo sapiens) (UniProt P25098); test: GRK2 binders displacing RNA aptamer, biochemical, validation, human GRK2, bead flow cytometry (AID 488806;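 active = aptamer binding inhibition above 30%, about 3 SD of noise from non-fluorescent compounds; inactive = inhibition at or below 30%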); conditions: bead-bound GRK2, FAM-aptamer displacement, at 10 µM, stronger effect = higher value
# [10] = target: Beta-2 adrenergic receptor (Homo sapiens) (UniProt P07550); test: agonist-induced loss of surface beta2AR – cell-based, FAP fluorogen, flow cytometry, validation set, pilot screen (AID 504459;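 active = percent response above 42, roughly 3 SD of non-fluorescent test compounds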;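 also: agonist-driven loss of surface beta2AR via internalization measured by FAP dye flow cytometry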); conditions: Am2.2-beta2AR cells, at 10 µM, stronger effect = higher value
# [11] = target: AP-2 complex subunit beta (Homo sapiens) (UniProt P63010); test: beta-arrestin/AP2 interaction blockers – biochemical, validation set, GST-AP2 beads, flow cytometry, pilot screen (AID 504541;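 active = inhibition above 54%, about 3 SD of non-fluorescent compounds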;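 also: AP2 carries R879A mutation and is captured from E. coli lysate; bead-bound FITC arrestin peptide fluorescence measuring arrestin peptide binding to AP2; 0% = DMSO wells and 100% = excess unlabeled arrestin peptide control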); conditions: FITC arrestin peptide, at 10 µM, stronger effect = higher value
# [12] = cytosolic pH regulators acting via V-ATPase – S. cerevisiae, pHLuorin, HTS validation (AID 504600; in the data active = response above about 15%;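 also: plate controls were DMSO for no effect and reference compound for full effect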); conditions: V-ATPase proton transport, at 10 µM, stronger effect = higher value
# [13] = tested on: anti-desmoglein-3 scFv antibody binding to human DSG3; test: blockers of pathogenic pemphigus antibody–desmoglein-3 binding – biochemical, validation compound set, bead-based, flow cytometry, pilot screen (AID 588368;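 active = binding below the plate cutoff, the plate median minus 3 SD, with a reading above zero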;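 also: signal is the median channel fluorescence of bead-bound GFP antibody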); conditions: Protein G beads, DSG3-Fc, scFv-GFP binding, at 10 µM, stronger effect = lower value
# [14] = tested on: Botulinum neurotoxin type F light chain protease (Clostridium botulinum); test: Clostridium botulinum type F light chain protease inhibitors, microsphere substrate cleavage, validation (AID 588459); conditions: multiplex microsphere protease substrate cleavage assay, flow cytometry; at 10 µM; stronger effect = higher value
# [15] = target: Botulinum neurotoxin type A (Clostridium botulinum) (UniProt P0DPI0); test: BoNT/A light chain protease inhibitors, biochemical, multiplex microsphere flow cytometry, validation set (AID 588460); conditions: at 10 µM, stronger effect = higher value
# [16] = target: Lethal factor (Bacillus anthracis) (UniProt P15917); test: Bacillus anthracis lethal factor inhibition, microsphere flow cytometry protease assay, validation at 10 µM (AID 588461); conditions: multiplex microsphere protease cleavage assay, stronger effect = higher value
# [17] = Nile Red efflux blockade in pump-expressing yeast – validation compound set, multiplex, phenotypic, pilot screen (AID 588506;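 active = efflux inhibition above 0.42, the validation set average plus 4 SD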;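 also: Nile Red retained in cells so higher fluorescence means more efflux inhibition; 0 = negative control wells and 1 = enniatin B 25 µM full block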); conditions: S. cerevisiae pump-expressing triplex, Nile Red efflux flow cytometry; at 10 µM; stronger effect = higher value
# [18] = target: ATP-binding cassette sub-family B member 6 (Homo sapiens) (UniProt Q9NP58); test: blockers of ABCB6-driven porphyrin uptake – K562-ABCB6 cells, flow cytometry, validation set, pilot screen (AID 588550;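 active = inhibition above the screen-wide mean plus 3 SD, about 51%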;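 also: 0% = DMSO wells and 100% = benzethonium chloride 70 µM positive control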); conditions: K562-ABCB6 porphyrin accumulation, 1 h, at 10 µM, stronger effect = higher value
# [19] = AML differentiation inducers, ER-HoxA9 marrow cells – cell-based, GFP/MAC1 double positive, flow cytometry, validation set, primary screen (AID 588685;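 active = differentiation response of at least 50%, scaled between solvent and reference control, from cells with both markers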;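 also: compound exposure lasts four days before antibody staining and flow analysis; 0% = DMSO wells and 100% = 5 µM fulvestrant positive control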); conditions: stronger effect = higher value
Compound,percent of DMSO control GFP [1],GFP response vs DMSO [2],percent response of DMSO control [3],GFP response vs DMSO [4],"GFP response, % of DMSO [5]",double positive events [6],vesicle binding response [6],inhibition [7],superoxide response (% of plate) [8],aptamer binding inhibition [9],response [10],inhibition [11],response [12],binding (% of control) [13],inhibition [14],inhibition [15],inhibition [16],efflux inhibition (fraction of control) [17],inhibition [18],differentiation response [19]
C[N+]1(C)CCOC(O)(c2ccc(-c3ccc(C4(O)C[N+](C)(C)CCO4)cc3)cc2)C1 (stereo not given),94.6% (inactive),126% (inactive),101% (inactive),76.5% (inactive),88% (inactive),64.9%,192% (inactive),9.37% (inactive),113% (inactive),-3% (inactive),-10.1% (inactive),1.77% (inactive),2.1% (inactive),101% (inactive),1.7% (inactive),0.1% (inactive),0.5% (inactive),0.19 (inactive),15% (inactive),2.46% (inactive)
C=C1CC[C@@]2(O)[C@H]3Cc4ccc(O)c5c4[C@@]2(CCN3CC2CC2)[C@H]1O5,107% (inactive),95.1% (inactive),109% (inactive),90.1% (inactive),102% (inactive),64.3%,1650% (inactive),14.1% (inactive),98.9% (inactive),-2% (inactive),-8.78% (inactive),-7.26% (inactive),5.8% (inactive),99% (inactive),2.7% (inactive),-0.2% (inactive),8.1% (inactive),-0.26 (inactive),13% (inactive),10% (inactive)
CC(C)NC(C)C(=O)c1ccc2ccccc2c1 (stereo not given),104% (inactive),99.6% (inactive),98.6% (inactive),113% (inactive),107% (inactive),63.7%,278% (inactive),-0.43% (inactive),121% (inactive),1% (inactive),14.8% (inactive),-7.53% (inactive),3.67% (inactive),98.4% (inactive),1.8% (inactive),2% (inactive),1.1% (inactive),-0.28 (inactive),106% (active),108% (active)
O=c1c2ccccc2nc(/C=C/c2ccc3c(c2)OCO3)n1-c1ccccc1,102% (inactive),105% (inactive),100% (inactive),110% (inactive),98.9% (inactive),59.9%,140% (inactive),1.44% (inactive),90.1% (inactive),4% (inactive),-4.14% (inactive),-1.43% (inactive),-7.21% (inactive),106% (inactive),-0.7% (inactive),0.6% (inactive),-5% (inactive),0.33 (inactive),0% (inactive),7.82% (inactive)
CC12CC[C@H]3[C@@H](CCC4(O)C[C@H](O)CCC34/C=N/NC(=O)Cc3ccccc3)C1(O)CCC2C1=CC(=O)OC1 (stereo not given in full),103% (inactive),101% (inactive),115% (inactive),92% (inactive),107% (inactive),65.3%,204% (inactive),1.62% (inactive),111% (inactive),1% (inactive),-5.5% (inactive),-3.69% (inactive),1.22% (inactive),95% (inactive),3.5% (inactive),-0.2% (inactive),3.2% (inactive),0.08 (inactive),5% (inactive),0.24% (inactive)
CCn1ccnc1CN1CCCC(C(=O)c2cc(F)ccc2OC)C1 (stereo not given),100% (inactive),93% (inactive),96.7% (inactive),99.9% (inactive),102% (inactive),61.5%,125% (inactive),-3.16% (inactive),96.9% (inactive),2% (inactive),-6.87% (inactive),18.6% (inactive),1.54% (inactive),98.4% (inactive),0.8% (inactive),-1.2% (inactive),-1.6% (inactive),-0.21 (inactive),3% (inactive),-8.8% (inactive)
NNC(=O)c1ccc(Cl)cc1,102% (inactive),103% (inactive),104% (inactive),102% (inactive),102% (inactive),56.2%,114% (inactive),0.25% (inactive),88.1% (inactive),-2% (inactive),7.16% (inactive),3.28% (inactive),3.19% (inactive),98.7% (inactive),-1.9% (inactive),0.4% (inactive),6.8% (inactive),-0.36 (inactive),-3% (inactive),2.74% (inactive)
OC1CCCCC1N1CCC(c2ccccc2)CC1 (stereo not given),92.8% (inactive),133% (inactive),91.3% (inactive),70.4% (inactive),89.4% (inactive),62.4%,171% (inactive),5.49% (inactive),110% (inactive),3% (inactive),-8.3% (inactive),-5.17% (inactive),2.23% (inactive),127% (inactive),8.9% (inactive),-1% (inactive),6.3% (inactive),0.52 (active),15% (inactive),-1.64% (inactive)
Nc1ccncc1,97.9% (inactive),119% (inactive),111% (inactive),77.6% (inactive),99.6% (inactive),61%,218% (inactive),-0.33% (inactive),94.5% (inactive),1% (inactive),-11.6% (inactive),-14.8% (inactive),-2.33% (inactive),108% (inactive),2.4% (inactive),-0.4% (inactive),-3% (inactive),-0.02 (inactive),13% (inactive),4.09% (inactive)
O=S(=O)(c1ccc(F)cc1)N1CCCCC1c1cccnc1 (stereo not given),99% (inactive),102% (inactive),98.3% (inactive),112% (inactive),113% (inactive),62%,202% (inactive),-2.82% (inactive),99.7% (inactive),-2% (inactive),-9.47% (inactive),-4.49% (inactive),2.55% (inactive),105% (inactive),0.1% (inactive),0.8% (inactive),3.2% (inactive),0.08 (inactive),3% (inactive),-11.9% (inactive)
c1ccc2c3c([nH]c2c1)CNCC3,100% (inactive),104% (inactive),106% (inactive),111% (inactive),105% (inactive),55.3%,82.8% (inactive),-19.9% (inactive),113% (inactive),-5% (inactive),-12.8% (inactive),-0.49% (inactive),0.12% (inactive),181% (inactive),-9.7% (inactive),0.1% (inactive),-60.3% (inactive),0.395 (inactive),-82% (inactive),-0.18% (inactive)
OCc1cnc[nH]1,103% (inactive),109% (inactive),98.9% (inactive),101% (inactive),99.4% (inactive),62.2%,4490% (inactive),11% (inactive),104% (inactive),0% (inactive),-1.18% (inactive),3.29% (inactive),1.03% (inactive),97.4% (inactive),0.1% (inactive),-0.3% (inactive),1.2% (inactive),-0.01 (inactive),-11% (inactive),-10.5% (inactive)
CCOC(=O)c1cc2c(cn1)[nH]c1ccccc12,98.4% (inactive),103% (inactive),103% (inactive),105% (inactive),94.5% (inactive),59.3%,102% (inactive),-7.79% (inactive),96.2% (inactive),3% (inactive),-5.72% (inactive),-6.1% (inactive),-1.17% (inactive),98.5% (inactive),2.3% (inactive),0.5% (inactive),-1.3% (inactive),-0.39 (inactive),-6% (inactive),-1.65% (inactive)
CC(C)CCC1(CN2CCCC2=O)C(=O)NC(=O)NC1=O,95.4% (inactive),105% (inactive),86.3% (inactive),120% (inactive),101% (inactive),58.9%,219% (inactive),0.94% (inactive),97.2% (inactive),1% (inactive),5.39% (inactive),-2.03% (inactive),-6.71% (inactive),98.4% (inactive),2.3% (inactive),0.7% (inactive),-0.7% (inactive),0.12 (inactive),5% (inactive),45.6% (inactive)
CC(C)(C)C(O)C(Oc1ccc(Cl)cc1)n1cncn1 (stereo not given),105% (inactive),107% (inactive),106% (inactive),121% (inactive),115% (inactive),62%,218% (inactive),1.44% (inactive),277% (inactive),2% (inactive),-29.1% (inactive),7.17% (inactive),-0.61% (inactive),100% (inactive),-0.4% (inactive),0% (inactive),-4.4% (inactive),-0.04 (inactive),4% (inactive),6.83% (inactive)
CC(=O)OC1C2CCC1C(N1CCCC1)CC2 (stereo not given),98.7% (inactive),106% (inactive),97.7% (inactive),104% (inactive),115% (inactive),67.3%,162% (inactive),9.1% (inactive),91.4% (inactive),0% (inactive),-10.9% (inactive),-16% (inactive),-1.91% (inactive),103% (inactive),-2.3% (inactive),-0.8% (inactive),-5.2% (inactive),-0.04 (inactive),3% (inactive),-12.9% (inactive)
CCOc1ccc(N2C(=O)NC(=O)/C(=C\c3cc(OC)c(OC)cc3[N+](=O)[O-])C2=O)cc1,102% (inactive),97.7% (inactive),109% (inactive),89.3% (inactive),103% (inactive),60.3%,144% (inactive),-7.79% (inactive),107% (inactive),0% (inactive),7.81% (inactive),7.81% (inactive),-4.04% (inactive),97.9% (inactive),-3.1% (inactive),-0.2% (inactive),4.2% (inactive),-0.15 (inactive),-11% (inactive),17.4% (inactive)
